The record followed here is PubChem BioAssay (NCATS).

Records with an inconclusive call do not appear. A number with no mark means an inactive call. The call rests on the fitted dose curve; tested in HEK293 reporter line.
On the % scale 0 is the no-effect control and ±100 the full control effect.

This assay can be described thus: qHTS for Inhibitors of the Functional Ribonucleoprotein Complex (vRNP) of Lassa (LASV) Arenavirus: Viability assay - alamar blue signal for LASV Primary Screen (AID 1347083). Further: nearly all actives have a fitted effect of over 80% in size. To be noted: cell viability, alamar blue fluorescence (LASV minigenome counter-screen); series mostly up to 57.5 µM; activity change, negative = reduced viability: at the top concentration. (qHTS replaces the single test concentration by a dilution series.)
For the molecule `COc1ccc(-c2cnc(-c3cccnc3)o2)cc1`, the “activity change, negative = reduced viability” value was -20.8%.

With `CC1OCCC1=O` (centres undefined), the “activity change, negative = reduced viability” value is 9.48% [at 115 µM].

With `CC[C@H]1O[C@]2(CC[C@@H]1C)C[C@@H]1C[C@@H](C/C=C(\C)C[C@@H](C)/C=C/C=C3\CO[C@@H]4[C@H](O)C(C)=C[C@@H](C(=O)O1)[C@]34O)O2`, the “activity change, negative = reduced viability” value is -31.8%.

Turning to `CCOc1ccc(O)cc1`, the “activity change, negative = reduced viability” value is -12.9% [at 115 µM].

For the molecule `O=C(NCCCCNCCCNC(=O)c1ccccc1)c1ccccc1`, the “activity change, negative = reduced viability” value was 4.04%.

Consider `Cn1cc(C=C2C(=O)Nc3cccnc32)c2ccccc21`, for which the “activity change, negative = reduced viability” value was -33.6%.

As to `O=c1c2ccccc2nc2n1CCC2`, the “activity change, negative = reduced viability” value is -4.46%.

Turning to `O=C(O)[C@H]1NC[C@H]2C[C@H]21`, the “activity change, negative = reduced viability” value was -1.54%.

Regarding `COC(=O)c1cc(O)cc(OC)c1C(=O)c1c(O)cc(C)cc1O`, the “activity change, negative = reduced viability” value is 10.9%.

As to `COC1C(O)C(CO)OC1n1cnc2c(=O)[nH]c(N)nc21` (centres undefined), the “activity change, negative = reduced viability” value was 22.3%.

Turning to `COC1C(O)C(O)C(O)C(O)C1O` (centres undefined), the “activity change, negative = reduced viability” value is 13%.

With `NC1=N[C@H](O)[C@H]2C3O[C@]4(O)O[C@H](C(O)[C@@]2(N1)[C@@H]4O)C3(O)CO` (some centres undefined), the “activity change, negative = reduced viability” value is 25.6%.

Consider `C=CC(C)(CCC=C(C)C)OC(=O)c1ccccc1` (centres undefined), for which the “activity change, negative = reduced viability” value is 6.73% [at 115 µM].

For `CCCC(=O)OC/C=C(\C)CCC=C(C)C`, the “activity change, negative = reduced viability” value is -10.2% [at 115 µM].

For the molecule `CC1(C)CCc2c([nH]c3ccccc3c2=O)O1`, the “activity change, negative = reduced viability” value is 17.5%.

Turning to `CCCCC/C=C\C/C=C\C/C=C\C=C\C(O)CCCC(=O)O` (centres undefined), the activity change, negative = reduced viability is 7.65% [at 0.757 µM].

For the molecule `COc1c2ccoc2c(OC[C@@H](OC(C)=O)C(C)(C)O)c2oc(=O)ccc12`, the “activity change, negative = reduced viability” value was -4.64%.

For `O=C1C[C@@H](c2ccc(O)c(O)c2)Oc2c1ccc(O[C@@H]1O[C@H](CO)[C@@H](O)[C@H](O)[C@H]1O)c2O`, the “activity change, negative = reduced viability” value was 6.5%.

In the case of `C=CCCCCCCCCCCCC(O)CC(O)COC(C)=O` (centres undefined), the “activity change, negative = reduced viability” value is 18%.
